The values that follow come from PubChem BioAssay (NCI).

Some test systems named below: RPMI-8226 leukemia; OVCAR-8 ovarian; OVCAR-5 ovarian; OVCAR-4 ovarian; SK-OV-3 ovarian; IGROV1 ovarian; OVCAR-3 ovarian; HS 578T breast; NCI/ADR-RES ovarian; T-47D breast; BT-549 breast; MDA-MB-435 melanoma; SW-620 colon; MCF7 breast; HCT-116 colon; HCC-2998 colon; KM12 colon; SR leukemia.
What all share (experiment): NCI-60 one-dose screen, 48 h (100 = growth as untreated, 0 = no growth, -100 = all killed)
Common to all, as to conditions: 10 µM unless noted

Molecules are shown by their SMILES. The panel holds about 83,000 compounds, 20% with a hit somewhere; the sample as a whole holds those more often.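 Plates (96-well) were seeded with cells, treated with compound at one concentration, and incubated for 48 hours before percent growth was determined.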 Values without a mark were called inactive. Calls of active or inactive are those of the source. Rule for the calls: active = growth percent below 10; inactive = the rest.

`C=C1CCC2C3(C)COC(c4ccc(SC)cc4)OC3CCC2(C)C1C/C=C1/C(=O)OCC1O` (stereo unspecified): the growth was 11.6% in the assay with RPMI-8226 leukemia; 34.9% with OVCAR-8 ovarian; 79.1% with OVCAR-5 ovarian; 59.1% with OVCAR-4 ovarian; 96.3% in the assay with SK-OV-3 ovarian; 99.2% in the assay with IGROV1 ovarian. The growth was 71.4% in the assay on OVCAR-3 ovarian; 102% in the assay with HS 578T breast; 49.8% with NCI/ADR-RES ovarian; 23.6% in the assay with T-47D breast; 64.6% with BT-549 breast; 61.3% in the assay with MDA-MB-435 melanoma. Besides, the growth in the assay on SW-620 colon was 10.6%; in the assay on MCF7 breast, 27.7%; with HCT-116 colon it was 11.2%; in the assay on HCC-2998 colon, 90.5%; with KM12 colon, 44.3%.
Take `C=C(CN1CCN(c2cccc(C(F)(F)F)n2)CC1)c1ccc(C(=O)Nc2ccccc2N)cc1`: the growth in the assay on SR leukemia is -20.9% (active); in the assay on OVCAR-8 ovarian, 18.8%; in the assay with OVCAR-5 ovarian, 34.8%; with OVCAR-4 ovarian it was 32.9%; in the assay on SK-OV-3 ovarian, 21.2%; with OVCAR-3 ovarian, -38.2% (active). Further, the growth in the assay on HS 578T breast was 41.1%; in the assay with NCI/ADR-RES ovarian, 1.99% (active); in the assay with BT-549 breast, 22.8%; in the assay with MDA-MB-435 melanoma, -9.74% (active); in the assay on SW-620 colon, 55.2%; in the assay on MCF7 breast, 1.51% (active). Further, the growth in the assay with HCT-116 colon is 15.5%; in the assay on HCC-2998 colon, -41% (active); in the assay on KM12 colon, -3.75% (active).
Consider `O=C1NC(=O)C(CC(=O)n2c(-c3ccccc3)nc3ccccc32)C(=O)N1`, for which the growth was 101% in the assay on RPMI-8226 leukemia; 101% in the assay on OVCAR-8 ovarian; 103% in the assay with OVCAR-5 ovarian; 103% in the assay on OVCAR-4 ovarian; 98.3% in the assay on SK-OV-3 ovarian; 93.3% in the assay on IGROV1 ovarian. Also, the growth in the assay on OVCAR-3 ovarian is 106%; in the assay on HS 578T breast it was 102%; in the assay on NCI/ADR-RES ovarian it was 103%; in the assay on T-47D breast it was 93.5%; in the assay with BT-549 breast, 101%; with MDA-MB-435 melanoma, 106%. The growth in the assay with SW-620 colon was 104%; in the assay on MCF7 breast, 92.4%; with HCT-116 colon, 104%; with HCC-2998 colon, 113%; with KM12 colon, 101%.
For `COc1ccc(-c2cc(C(=O)N=Nc3c(O)[nH]c4ccccc34)no2)cc1`, the growth in the assay on RPMI-8226 leukemia is 96.9%; with OVCAR-8 ovarian it was 103%; in the assay with OVCAR-5 ovarian, 97.7%; with OVCAR-4 ovarian it was 105%; in the assay with SK-OV-3 ovarian it was 103%; in the assay on IGROV1 ovarian, 102%. Further, the growth in the assay with OVCAR-3 ovarian was 108%; in the assay with HS 578T breast, 95.3%; in the assay on NCI/ADR-RES ovarian it was 102%; in the assay on T-47D breast it was 98%; in the assay with BT-549 breast it was 109%; in the assay with MDA-MB-435 melanoma, 102%. For the same molecule, the growth was 96.9% with SW-620 colon; 95.1% in the assay with MCF7 breast; 100% in the assay with HCT-116 colon; 107% in the assay with HCC-2998 colon; 101% in the assay on KM12 colon.
`O=c1c2cccc3c(Nc4ccccn4)ccc(c32)c2nc3ccccc3n12`: the growth in the assay with SR leukemia was 10.2%; with OVCAR-8 ovarian, 75.4%; in the assay with OVCAR-5 ovarian it was 83.3%; in the assay on OVCAR-4 ovarian it was 69.1%; in the assay with SK-OV-3 ovarian, 89.1%; in the assay on IGROV1 ovarian, 56.6%. Moreover, the growth was 111% with HS 578T breast; 74.6% in the assay with NCI/ADR-RES ovarian; 46.6% with T-47D breast; 99.4% in the assay on MDA-MB-435 melanoma; 77.1% in the assay with SW-620 colon; 28.7% in the assay on MCF7 breast. Further, the growth in the assay with HCT-116 colon is 65%; in the assay with HCC-2998 colon, 68.5%; in the assay with KM12 colon, 74.8%.
With `O=C(Nc1cccc2[nH]c(C(F)(F)F)nc12)c1ccc(Br)cc1F`, the growth in the assay on SR leukemia was 18.5%; in the assay with OVCAR-8 ovarian, 33.2%; in the assay on OVCAR-5 ovarian it was 98.9%; in the assay with OVCAR-4 ovarian, 11.8%; with SK-OV-3 ovarian, 65.1%; in the assay with IGROV1 ovarian, 42.2%. Besides, the growth in the assay with OVCAR-3 ovarian is 24.4%; in the assay on HS 578T breast, 70.4%; with NCI/ADR-RES ovarian it was 10.8%; with BT-549 breast, 19.4%; in the assay with MDA-MB-435 melanoma it was 26.9%; with SW-620 colon, 41.6%. Further, the growth is 27.1% in the assay on MCF7 breast, 22.7% in the assay on HCT-116 colon, 48.3% in the assay on HCC-2998 colon and 27% in the assay on KM12 colon.
`CC(=O)/C(=C/c1cccc(Cl)c1)C(=O)c1ccccc1`: the growth is 16.8% in the assay on RPMI-8226 leukemia; 85.2% in the assay on OVCAR-8 ovarian; 94.1% in the assay with OVCAR-5 ovarian; 89.6% in the assay on OVCAR-4 ovarian; 96.3% in the assay on SK-OV-3 ovarian; 83% with IGROV1 ovarian. The growth in the assay with OVCAR-3 ovarian is 96.1%; with HS 578T breast, 94.7%; in the assay with NCI/ADR-RES ovarian it was 75.8%; in the assay on T-47D breast, 63.6%; with BT-549 breast, 72.6%; with MDA-MB-435 melanoma, 72.7%. The growth in the assay with SW-620 colon was 71.3%; in the assay with MCF7 breast, 34%; in the assay on HCT-116 colon, 41.7%; in the assay on HCC-2998 colon, 99.9%; in the assay with KM12 colon, 54.8%.
Regarding `C=C1CCC2C3(C)COC(c4cccc(Cl)c4)OC3CCC2(C)C1/C=C/C1=CCOC1=O` (stereo unspecified), the growth in the assay with RPMI-8226 leukemia is 51.8%; with OVCAR-8 ovarian, 71.5%; with OVCAR-5 ovarian, 84.3%; in the assay on OVCAR-4 ovarian, 53.7%; in the assay with SK-OV-3 ovarian, 78.1%; in the assay with IGROV1 ovarian, 88.9%. In addition, the growth is 76.9% with OVCAR-3 ovarian; 96.1% in the assay on HS 578T breast; 44% with NCI/ADR-RES ovarian; 27.7% in the assay with T-47D breast; 55.9% in the assay on BT-549 breast; 79.4% in the assay with MDA-MB-435 melanoma. Besides, the growth was 78.4% in the assay on SW-620 colon; 42% in the assay on MCF7 breast; 28.9% with HCT-116 colon; 39.9% with HCC-2998 colon; 74.3% with KM12 colon.
